“And” between values parts separate entries of the source, which are not always exact repeats. Identical values can stand only once. Records with an inconclusive call do not appear. More than one record can exist for a structure, and the calls need not agree. The source made the active and inactive calls. Rule for the calls: active = hit-call score of the fitted dose curve at least 0.9, where 1 is the maximum; inconclusive = response in the unintended direction; inactive = score below 0.9.
target: human Esterase Plasma (ES), BCHE (gene 590) (UniProt P06276); test: NVS_ENZ_hES: NovaScreen (NVS) Enzymatic Assay for human Esterase Plasma (ES) (AID 2283157)
Procedure: NVS_ENZ_hES is a biochemical, single-readout assay that uses extracted gene-proteins from Human plasma in a cell-free assay. Measurements were taken 0.25 hour after chemical dosing in a 96-well plate.NVS_ENZ_hES is one of one assay component(s) measured or calculated from the NVS_ENZ_hES assay. It is designed to make measurements of enzyme activity, a form of enzyme reporter, as detected with absorbance signals by Colorimetric technology.Data from the assay component NVS_ENZ_hES was analyzed into 1 assay endpoint. This assay endpoint, NVS_ENZ_hES, was analyzed in the positive analysis fitting direction relative to DMSO as the negative control and baseline of activity. Using a type of enzyme reporter, loss-of-signal activity can be used to understand changes in the enzymatic activity as they relate to the gene BCHE. Furthermore, this assay endpoint can be referred to as a primary readout, because this assay has produced multiple assay endpoints where this one serves a enzymatic activity function. To generalize the intended target to other relatable targets, this assay endpoint is annotated to the esterase intended target family, where the subfamily is pseudocholinesterase.
(§1) Binding assays used specific radioligands (tritiated, iodinated) with non-radioactive competitive displacement ligands in agonist or antagonist protocols (as indicated) and various reference compounds and inhibitors to titrate specific binding to receptors and transporters. Most enzyme assays (CYPs, kinases, phosphatases, proteases, HDACs) used recombinant protein and specific substrates (fluorescence mostly, some colorimetric and radioactive) and inhibitors, followed by a biochemical separation of substrate and product. All assays for the biochemical HTS were initially run in duplicate at a single concentration (10 uM for CYP450 assays and 25 uM for all others). Assay-chemical combinations meeting a pre-defined threshold (e.g., 30% inhibition and other criteria defined below) were then run in singleton concentration-response format with maximum concentration of 20 uM for CYPs and 50 uM for all others. Each assay was run with positive and negative controls, and concurrent controls on every plate. The follow-up (secondary) screen tested active chemical-pairs in concentration series, as well as a few additional assays not tested in the primary screen, some selected negative inactives, and several cases re-run in the concentration series for confirmatory purposes.

Sequence of human Esterase Plasma (ES), BCHE (gene 590) (P06276 whole entry, looked up): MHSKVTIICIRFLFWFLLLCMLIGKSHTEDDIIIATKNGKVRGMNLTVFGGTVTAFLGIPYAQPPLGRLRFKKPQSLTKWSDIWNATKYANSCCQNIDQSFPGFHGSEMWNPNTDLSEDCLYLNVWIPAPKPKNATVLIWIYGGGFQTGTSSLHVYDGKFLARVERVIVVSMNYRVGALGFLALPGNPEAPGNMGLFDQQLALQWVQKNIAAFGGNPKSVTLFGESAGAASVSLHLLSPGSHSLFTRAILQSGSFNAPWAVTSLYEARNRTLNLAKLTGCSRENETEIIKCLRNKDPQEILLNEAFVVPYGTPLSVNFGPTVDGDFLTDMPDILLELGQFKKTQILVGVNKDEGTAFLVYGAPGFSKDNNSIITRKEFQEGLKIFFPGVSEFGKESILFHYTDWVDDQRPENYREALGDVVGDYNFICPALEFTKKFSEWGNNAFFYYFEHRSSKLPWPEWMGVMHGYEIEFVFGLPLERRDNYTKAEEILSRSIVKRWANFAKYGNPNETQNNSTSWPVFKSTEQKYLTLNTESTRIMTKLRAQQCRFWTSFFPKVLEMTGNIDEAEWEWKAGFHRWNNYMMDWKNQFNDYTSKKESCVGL

For `CNC(=O)ON=C(SC)C(=O)N(C)C`, which AC50 is on record?
The AC50 was 20.2 µM (active).

How did the AC50 turn out when `CCOP(=S)(Oc1cnc(C(C)(C)C)nc1)OC(C)C` (stereo not given) was run?
Its AC50 is 25 µM (active).

For `COP(=O)(OC)OC(Br)C(Cl)(Cl)Br` (stereo not given), which AC50 is on record?
The AC50 was 3.82 µM (active).

`CCOP(=S)(OCC)OC(Cl)C(Cl)(Cl)Cl` (stereo not given) was tested. Which AC50 did it give?
Its AC50 is 16.2 µM (active).

`COP(=O)(OC)SCn1c(=O)oc2cc(Cl)cnc21` was tested. Which AC50 did it give?
The AC50 was 18.5 µM (active).

`CN(C)[C@@H]1C(=O)C(C(N)=O)=C(O)[C@@]2(O)C(=O)C3=C(O)c4c(O)cccc4[C@@](C)(O)[C@H]3[C@H](O)[C@@H]12` was tested. Which outcome did it give?
The outcome was “inactive”.

For `CCOP(=S)(OCC)Oc1ccc([N+](=O)[O-])cc1`, which AC50 is on record?
The AC50 was 17.5 µM (active).

For `CCCSP(=O)(OCC)Oc1ccc(Br)cc1Cl` (stereo not given), which AC50 is on record?
The AC50 was 0.968 µM (active).

For `CCCCOC(=O)c1ccccc1C(=O)O`, which outcome is on record?
The outcome was “inactive”.

target: human Fibroblast Growth Factor Receptor 1 (FGFR1), FGFR1 (gene 2260) (UniProt P11362); test: NVS_ENZ_hFGFR1: NovaScreen (NVS) Enzymatic Assay for human Fibroblast Growth Factor Receptor 1 (FGFR1) (AID 2283159);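 for AC50: hits lower the signal so potencies describe inhibitors of the kinase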
Procedure: (§2) NVS_ENZ_hFGFR1 is a biochemical, single-readout assay that uses extracted gene-proteins in a cell-free assay. Measurements were taken 1 hour after chemical dosing in a 384-well plate.NVS_ENZ_hFGFR1 is one of one assay component(s) measured or calculated from the NVS_ENZ_hFGFR1 assay. It is designed to make measurements of enzyme activity, a form of enzyme reporter, as detected with fluorescence intensity signals by Fluorescence and electrophoretic mobility shift technology.Data from the assay component NVS_ENZ_hFGFR1 was analyzed into 1 assay endpoint. This assay endpoint, NVS_ENZ_hFGFR1, was analyzed in the positive analysis fitting direction relative to DMSO as the negative control and baseline of activity. Using a type of enzyme reporter, loss-of-signal activity can be used to understand changes in the enzymatic activity as they relate to the gene FGFR1. Furthermore, this assay endpoint can be referred to as a primary readout, because this assay has produced multiple assay endpoints where this one serves a enzymatic activity function. To generalize the intended target to other relatable targets, this assay endpoint is annotated to the kinase intended target family, where the subfamily is receptor tyrosine kinase.
as §1, with “Assay-chemical combinations meeting a pre-defined threshold (e.g., 30% inhibition and other criteria defined below) were then run in singleton concentration-response format with maximum concentration of 20 uM for CYPs and 50 uM for all others.” left out

Sequence of human Fibroblast Growth Factor Receptor 1 (FGFR1), FGFR1 (gene 2260) (P11362 whole entry, looked up): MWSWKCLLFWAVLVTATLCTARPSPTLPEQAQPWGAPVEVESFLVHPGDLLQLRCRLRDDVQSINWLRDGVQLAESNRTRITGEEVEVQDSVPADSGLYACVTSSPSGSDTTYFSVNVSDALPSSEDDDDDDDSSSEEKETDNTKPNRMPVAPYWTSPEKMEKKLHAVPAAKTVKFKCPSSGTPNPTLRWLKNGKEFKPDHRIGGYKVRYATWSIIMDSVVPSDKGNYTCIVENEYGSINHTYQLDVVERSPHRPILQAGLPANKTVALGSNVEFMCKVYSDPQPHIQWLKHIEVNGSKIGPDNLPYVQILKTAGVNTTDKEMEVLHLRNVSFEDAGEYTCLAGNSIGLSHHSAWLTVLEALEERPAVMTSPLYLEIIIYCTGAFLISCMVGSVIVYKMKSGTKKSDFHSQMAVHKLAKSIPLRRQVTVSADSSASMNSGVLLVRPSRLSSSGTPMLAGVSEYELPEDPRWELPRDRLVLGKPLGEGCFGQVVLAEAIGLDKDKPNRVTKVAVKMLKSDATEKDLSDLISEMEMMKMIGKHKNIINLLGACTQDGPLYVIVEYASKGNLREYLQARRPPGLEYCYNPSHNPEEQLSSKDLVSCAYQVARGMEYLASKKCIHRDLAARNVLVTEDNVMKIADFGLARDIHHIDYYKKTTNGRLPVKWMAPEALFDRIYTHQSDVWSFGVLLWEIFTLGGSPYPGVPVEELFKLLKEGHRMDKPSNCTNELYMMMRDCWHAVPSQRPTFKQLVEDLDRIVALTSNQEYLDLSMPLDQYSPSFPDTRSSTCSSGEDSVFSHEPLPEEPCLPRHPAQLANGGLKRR

`CN(C)[C@@H]1C(=O)C(C(N)=O)=C(O)[C@@]2(O)C(=O)C3=C(O)c4c(O)cccc4[C@@](C)(O)[C@H]3[C@H](O)[C@@H]12` was tested. Which AC50 did it give?
Its AC50 is 5.86 µM (active) and 7.55 µM (active).

And the outcome?
The outcome was “inactive”.

With `CC[C@H](C)[C@H]1O[C@]2(C=C[C@@H]1C)C[C@@H]1C[C@@H](C/C=C(\C)[C@@H](O[C@H]3C[C@H](OC)[C@@H](O[C@H]4C[C@H](OC)[C@@H](NC)[C@H](C)O4)[C@H](C)O3)[C@@H](C)/C=C/C=C3\CO[C@@H]4[C@H](O)C(C)=C[C@@H](C(=O)O1)[C@]34O)O2` as the compound, how does the AC50 read?
The AC50 was 16.5 µM (active).

`C[N+]1(C)CCCCC1` was tested. Which outcome did it give?
The outcome was “inactive”.

For `CCOC(=O)COc1cc(-c2nn(C)c(OC(F)F)c2Cl)c(F)cc1Cl`, which outcome is on record?
Its outcome is “inactive”.

target: Glycogen synthase kinase-3 beta (Homo sapiens) (UniProt P49841); test: NVS_ENZ_hGSK3b: NovaScreen (NVS) Enzymatic Assay for human Glycogen Synthase Kinase-3 beta (GSK3b) (AID 2283165)
Procedure: as §2, with “NVS_ENZ_hGSK3b” for “NVS_ENZ_hFGFR1”, “plate.NVS_ENZ_hGSK3b” for “plate.NVS_ENZ_hFGFR1”, “NVS_ENZ_hGSK3b,” for “NVS_ENZ_hFGFR1,”, “GSK3B.” for “FGFR1.”, “serine/threonine” for “receptor tyrosine”
as §1

Sequence of Glycogen synthase kinase-3 beta (Homo sapiens) (P49841 whole entry, looked up): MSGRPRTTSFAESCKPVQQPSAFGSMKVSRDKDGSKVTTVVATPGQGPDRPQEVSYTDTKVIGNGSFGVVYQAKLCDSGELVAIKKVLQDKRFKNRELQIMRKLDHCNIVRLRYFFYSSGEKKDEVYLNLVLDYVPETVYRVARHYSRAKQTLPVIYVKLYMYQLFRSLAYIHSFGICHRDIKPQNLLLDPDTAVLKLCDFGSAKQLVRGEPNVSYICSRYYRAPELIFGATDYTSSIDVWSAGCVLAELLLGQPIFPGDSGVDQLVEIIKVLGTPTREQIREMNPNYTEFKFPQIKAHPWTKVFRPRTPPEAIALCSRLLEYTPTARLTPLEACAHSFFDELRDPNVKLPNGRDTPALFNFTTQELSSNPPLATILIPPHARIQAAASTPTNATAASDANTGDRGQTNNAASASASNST

How did the outcome turn out when `N#CSCSC#N` was run?
The outcome was “inactive”.

How did the outcome turn out when `Nc1c(Cl)cc([N+](=O)[O-])cc1Cl` was run?
The outcome was “inactive”.

Which outcome does the source give for `CCNc1nc(Cl)nc(NC(C)(C)C#N)n1` here?
Its outcome is “inactive”.

`CC1=NNC(=O)N(/N=C/c2cccnc2)C1` was tested. Which AC50 did it give?
Its AC50 is 32.8 µM (active).

target: human IkappaB Kinase alpha (IKKa), CHUK (gene 1147) (UniProt O15111); test: NVS_ENZ_hIKKa: NovaScreen (NVS) Enzymatic Assay for human IkappaB Kinase alpha (IKKa) (AID 2283167)
Procedure: as §2, with “NVS_ENZ_hIKKa” for “NVS_ENZ_hFGFR1”, “plate.NVS_ENZ_hIKKa” for “plate.NVS_ENZ_hFGFR1”, “NVS_ENZ_hIKKa,” for “NVS_ENZ_hFGFR1,”, “CHUK.” for “FGFR1.”, “serine/threonine” for “receptor tyrosine”
as §1

Sequence of human IkappaB Kinase alpha (IKKa), CHUK (gene 1147) (O15111 whole entry, looked up): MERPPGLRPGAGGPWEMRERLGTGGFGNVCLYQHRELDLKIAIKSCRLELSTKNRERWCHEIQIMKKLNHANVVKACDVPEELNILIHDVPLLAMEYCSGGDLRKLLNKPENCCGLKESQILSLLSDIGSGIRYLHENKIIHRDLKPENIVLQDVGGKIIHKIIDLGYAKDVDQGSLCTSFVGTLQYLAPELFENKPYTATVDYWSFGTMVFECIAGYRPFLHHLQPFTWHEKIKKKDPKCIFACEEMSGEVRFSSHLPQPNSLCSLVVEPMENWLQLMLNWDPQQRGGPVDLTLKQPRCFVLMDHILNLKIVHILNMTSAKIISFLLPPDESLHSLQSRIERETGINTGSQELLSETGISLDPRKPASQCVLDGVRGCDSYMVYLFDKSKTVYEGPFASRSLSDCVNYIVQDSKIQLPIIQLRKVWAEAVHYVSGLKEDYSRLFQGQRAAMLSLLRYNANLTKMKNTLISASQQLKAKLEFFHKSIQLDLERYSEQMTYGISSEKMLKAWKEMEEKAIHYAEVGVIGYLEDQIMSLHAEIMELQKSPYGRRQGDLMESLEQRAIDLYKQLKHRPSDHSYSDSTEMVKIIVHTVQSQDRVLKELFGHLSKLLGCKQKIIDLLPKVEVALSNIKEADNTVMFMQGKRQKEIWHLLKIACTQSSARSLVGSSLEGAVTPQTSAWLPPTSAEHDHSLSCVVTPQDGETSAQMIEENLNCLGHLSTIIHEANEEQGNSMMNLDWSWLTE

`COc1cccc(C(=O)NN(C(=O)c2cc(C)cc(C)c2)C(C)(C)C)c1C` was tested. Which outcome did it give?
The outcome was “inactive”.

With `CC(C)N(C(=O)SCC(Cl)=C(Cl)Cl)C(C)C` as the compound, how does the outcome read?
Its outcome is “inactive”.

`CCC(CC)Nc1c([N+](=O)[O-])cc(C)c(C)c1[N+](=O)[O-]` was tested. Which outcome did it give?
Its outcome is “inactive”.

For `S=C1NCCN1`, which outcome is on record?
The outcome was “inactive”.

target: human Janus Kinase 2 (Jak2), JAK2 (gene 3717) (UniProt O60674); test: NVS_ENZ_hJak2: NovaScreen (NVS) Enzymatic Assay for human Janus Kinase 2 (Jak2) (AID 2283169)
In short: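 Single-point duplicate screen at 25 uM, with hits run in concentration series to a 50 uM top dose. Substrate-product separation by mobility shift with fluorescence detection, 1 h post-dosing; DMSO baseline.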

Sequence of human Janus Kinase 2 (Jak2), JAK2 (gene 3717) (O60674 whole entry, looked up): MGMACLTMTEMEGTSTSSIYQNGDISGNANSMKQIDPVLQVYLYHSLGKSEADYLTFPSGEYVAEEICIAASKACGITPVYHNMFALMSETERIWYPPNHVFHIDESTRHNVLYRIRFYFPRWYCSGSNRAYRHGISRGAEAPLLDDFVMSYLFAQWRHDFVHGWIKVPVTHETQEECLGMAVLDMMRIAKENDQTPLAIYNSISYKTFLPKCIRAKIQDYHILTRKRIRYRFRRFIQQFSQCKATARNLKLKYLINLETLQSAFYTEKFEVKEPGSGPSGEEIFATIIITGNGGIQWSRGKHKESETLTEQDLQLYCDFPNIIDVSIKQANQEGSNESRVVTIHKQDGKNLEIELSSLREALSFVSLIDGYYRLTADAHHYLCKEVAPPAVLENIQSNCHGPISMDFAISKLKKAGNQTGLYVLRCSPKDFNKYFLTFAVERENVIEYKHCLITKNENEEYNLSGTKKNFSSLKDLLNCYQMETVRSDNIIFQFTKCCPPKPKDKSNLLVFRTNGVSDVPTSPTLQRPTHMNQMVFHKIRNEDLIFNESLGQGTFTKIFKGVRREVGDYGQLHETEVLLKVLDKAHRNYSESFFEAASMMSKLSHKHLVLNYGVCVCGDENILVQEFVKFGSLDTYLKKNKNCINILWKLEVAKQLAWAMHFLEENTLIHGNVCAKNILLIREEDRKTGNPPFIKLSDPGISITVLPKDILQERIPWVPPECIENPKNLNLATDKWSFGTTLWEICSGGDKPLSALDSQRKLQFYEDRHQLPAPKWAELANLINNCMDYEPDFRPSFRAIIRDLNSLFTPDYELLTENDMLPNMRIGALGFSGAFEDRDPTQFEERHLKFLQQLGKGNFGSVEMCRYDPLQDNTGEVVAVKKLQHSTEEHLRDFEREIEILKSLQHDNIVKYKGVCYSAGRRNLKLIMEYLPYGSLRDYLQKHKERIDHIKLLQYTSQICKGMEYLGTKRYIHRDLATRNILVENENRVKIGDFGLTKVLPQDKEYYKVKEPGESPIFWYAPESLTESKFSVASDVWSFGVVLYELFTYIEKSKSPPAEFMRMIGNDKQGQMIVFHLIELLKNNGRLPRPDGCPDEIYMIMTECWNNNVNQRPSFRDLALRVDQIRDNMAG

How did the AC50 turn out when `CC[C@H](C)[C@H]1O[C@]2(C=C[C@@H]1C)C[C@@H]1C[C@@H](C/C=C(\C)[C@@H](O[C@H]3C[C@H](OC)[C@@H](O[C@H]4C[C@H](OC)[C@@H](NC)[C@H](C)O4)[C@H](C)O3)[C@@H](C)/C=C/C=C3\CO[C@@H]4[C@H](O)C(C)=C[C@@H](C(=O)O1)[C@]34O)O2` was run?
Its AC50 is 15.4 µM (active).

`O=c1ccc(=O)[nH][nH]1` was tested. Which outcome did it give?
The outcome was “inactive”.

With `Cc1cc(C2CC2)nc(Nc2ccccc2)n1` as the compound, how does the outcome read?
The outcome was “inactive”.

From PubChem BioAssay (EPA / NIEHS)
